# The full list was thinned out, with hits kept by preference.
# Pf Dd2 inh: qHTS Primary assay for Inhibitors of Plasmodium falciparum Dd2 growth in vitro; P. falciparum Dd2 growth, SYBR Green, 72 h; Potency, µM (top dose mostly 28.9 µM), without a hit: at the highest dose activity, negative = inhibition, actives largely listed as inhibitors; hit rate 4.3% among 120,000; AID 1347417, 2020; active means well fitted inhibition curve with a large enough effect;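 further: plate controls were DMSO vehicle for no effect and reference drug for full effect; nearly all actives have a fitted effect of over 65% in size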
#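 Readout: SYBR Green fluorescence, 485 nm excitation, 535 nm emission, after ~16 h lysis at 37C. Before that, Dd2-infected red cells (2.5% hematocrit) grew 72 h with compound, 29 uM top final concentration.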
# Starred values were filed as active, the others as inactive; i = inactive; [ ] = remark or other dose. Potency means the concentration at half of the fitted maximal effect.
SMILES,Pf Dd2 inh
CC(C)c1ccc(CC(=O)N2CCCc3ncc(C(=O)Nc4ccccn4)cc32)cc1,7.9µM*
Cc1noc(-c2cn(C3CCN(C(=O)c4cccc(F)c4)CC3)nn2)n1,i
CC1(c2ccccc2)N(Cc2ncccn2)C(=O)OC12CCN(C(=O)Cc1ccc(Cl)cc1)CC2 (configuration not stated),13µM*
CCc1ccccc1S(=O)(=O)N1CCC(n2cnnc2C)CC1,-27%
CCOCCn1cnc(-c2ccccc2)c1-c1cccc(C#N)c1,i
Fc1ccc(F)c(CN2CCC(Oc3ccccc3-c3nc(C4CCOCC4)no3)C2)c1 (configuration not stated),4.5µM*
CCOC(=O)c1ccc(Nc2c(-c3ccc(O)c(OC)c3)nc3nc[nH]n23)cc1,33%[0.594 µM]
CC(C)c1ccc(NC(=O)C2(C)CCCCC(=O)N2)cc1 (configuration not stated),-19%
CC(C)CCN1CCC2(C1)C(=NC1CCCCC1)NC(=O)N2c1cccnc1 (configuration not stated),77%
COc1ccccc1-c1ccc(CN2CC3CCC(C2)N3c2ccc(C(F)(F)F)cc2)cc1,-24%
CNCc1ccccc1C(F)(F)F,50%[44.1 µM]
CN1C(=O)c2cccn2CC1CNS(=O)(=O)Cc1ccccc1 (configuration not stated),-20%
COc1ccccc1CN1CCC2(CC1)COCCN2C(=O)OCc1ccccc1,-7%[44.1 µM]
Cc1c(NC(=O)CCc2cc3n(n2)CCNC3)c(C)n(C)c(=O)c1C(N)=O,-7%
CC(C)[C@@H]1CN(C(=O)c2scc3c2CCCC3)C[C@H]1NS(C)(=O)=O,-7%
CCCn1c2ccccc2c2cnn(CC(=O)NCCN(CC)CC)c(=O)c21,i
COCCN1C(=O)[C@H]2CN(Cc3ccc(OC(F)(F)F)cc3)C[C@H]2C1=O,36%
CCOc1ccccc1N1CC(c2nc3ccccc3n2CCOc2ccc(C(C)(C)C)cc2)CC1=O (configuration not stated),-24%
O=C(COc1ccccc1)N(Cc1cccnc1)c1nc2ccc(F)cc2s1,15%
Cc1nn(-c2ccc(C(C)C)cc2)c(C)c1[C@@H]1C=C[C@@H](NC(=O)Nc2ccc(Cl)cc2)C1,-3%
COc1ccccc1CN1CC(c2noc(CC3CCCC3)n2)CC1=O (configuration not stated),0%
CN(C)c1ccc(-c2noc([C@@H]3CCCN3Cc3ccc(CO)o3)n2)cn1,7.9µM*
CCOc1ccccc1CN1CCCC(c2nc(-c3cccnc3)no2)CCNC(=O)CC1 (configuration not stated),4µM*
CCc1ccc(CNC(=O)c2nn(-c3ccc(OC)c(Cl)c3)c(=O)c3c2c2ccccc2n3C)cc1,9%[5.79 µM]
Cc1noc(C)c1C(=O)N1CCCN(S(=O)(=O)c2ccccc2)CCC(=O)NCC1,-9%
SMILES,Pf Dd2 inh
Cn1c(CCNC(=O)CC2CCOC3(CCN(S(C)(=O)=O)CC3)C2)nc2ccccc21 (configuration not stated),-4%
COc1ccc(CN2CC[C@H](c3nnc(C)o3)C2)cc1,8%[44.1 µM]
CC1=Nc2cc(C(=O)N3CCCCC3)ccc2Sc2ccc(C)cc21,i
O=C(CCn1cnnn1)N1CCCC(CCc2cccc(C(F)(F)F)c2)C1 (configuration not stated),-16%
CCn1ccc(C(=O)N2CCC(N3C(=O)C(OCC4CC4)C34CCCCC4)CC2)n1 (configuration not stated),-25%
Cc1c(C(=O)OCC2CCCCC2)[nH]c2c1C(=O)CC(c1ccc(Cl)cc1)C2 (configuration not stated),3%
Cc1ccc(N2CCC(N[C@@H]3CC[C@@H](N)C3)CC2)cc1Cl,13µM*
Cc1nn(-c2ccc(C(C)C)cc2)c(C)c1[C@@H]1C=C[C@@H](NCc2ccc(F)cc2)C1,4µM*
COc1ccc(C(=O)N[C@@H]2CN(C(=O)Nc3ccc(OC(F)(F)F)cc3)CCC[C@H]2O)cc1,5µM*
O=C(CCC1CCCN(CC2=Cc3cc(Cl)ccc3OC2)C1)Nc1ccccc1F (configuration not stated),i
COc1ccccc1-c1cn2c(n1)CO[C@@H](CNC(=O)NCc1ccccc1)C2,i
CCOc1ccc(CC(=O)NC2CCCN(c3cc(-c4ccc(F)cc4)[nH]n3)C2)cc1OCC (configuration not stated),i
CCN1CCNC(=O)C1CC(=O)N1CCn2nc(Cc3ccccc3)cc2C1 (configuration not stated),3%
O=C(N1CCC2(CC1)CN(c1ccncn1)CC2CO)C1(c2ccccc2)CC1 (configuration not stated),-31%

# Screening results deposited in PubChem by National Center for Advancing Translational Sciences (NCATS).
